Results filed as inconclusive are left out. A call without a number means that no potency is given here. The source made the active and inactive calls. Calls follow the shape of the dose curve; as a rule, active = well fitted curve in the direction sought with a large enough effect; inconclusive = small, poorly fitted or top-dose-only effect, or another doubt; inactive = no such curve, though single readings can be large; an effect the other way counts as inactive or inconclusive.
Columns and labels:
[1] = molecular target: Glutathione peroxidase 1 (Homo sapiens) (UniProt P07203); experiment: Primary qHTS Assay for Inhibitors of Recombinant Selenoprotein Glutathione Peroxidase 1 (GPX1) (AID 1845191); details: recombinant GPX1, GR-coupled NADPH fluorescence, 15 min; series mostly up to 48.8 µM; also: nearly all actives have a fitted effect of over 65% in size
Glutathione peroxidase 1 (Homo sapiens), sequence (P07203 whole entry, looked up): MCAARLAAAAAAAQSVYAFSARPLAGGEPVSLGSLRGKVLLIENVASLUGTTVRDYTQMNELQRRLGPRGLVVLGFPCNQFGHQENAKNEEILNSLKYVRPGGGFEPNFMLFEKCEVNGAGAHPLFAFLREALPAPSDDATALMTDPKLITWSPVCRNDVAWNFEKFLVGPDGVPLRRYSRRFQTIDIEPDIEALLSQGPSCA
Procedure, shortened: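 GR-coupled assay: compounds preincubated 30 min at room temperature with GPX1, then reaction started with CHP; final 10 nM GPX1, 1 mM GSH, 0.5 mM CHP, 0.5 mM NADPH, 100 nM GR, 0.01% BSA, pH 7.5 Tris buffer. NADPH fluorescence (340/450 nm) read at 0 and 15 min.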

[2] = molecular target: Phospholipid hydroperoxide glutathione peroxidase GPX4 (Homo sapiens) (UniProt P36969); experiment: Primary qHTS Assay for Inhibitors of Recombinant Selenoprotein Glutathione Peroxidase 4 (GPX4) (AID 1845192); details: recombinant GPX4, GR-coupled NADPH fluorescence, 15 min; series mostly up to 50 µM; also: nearly all actives have a fitted effect of over 65% in size; also: potency is read from the fitted curve at half-maximal effect
Phospholipid hydroperoxide glutathione peroxidase GPX4 (Homo sapiens), sequence (P36969 whole entry, looked up): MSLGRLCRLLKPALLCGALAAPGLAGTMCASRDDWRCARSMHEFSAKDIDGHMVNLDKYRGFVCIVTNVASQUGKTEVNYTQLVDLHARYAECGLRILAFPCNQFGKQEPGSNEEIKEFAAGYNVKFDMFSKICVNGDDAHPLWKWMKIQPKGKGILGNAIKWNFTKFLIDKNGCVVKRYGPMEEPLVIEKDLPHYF
Procedure, shortened: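 GR-coupled assay: recombinant GPX4 preincubated 30 min with compound at room temperature; final 200 nM GPX4, 1 mM GSH, 0.5 mM cumene hydroperoxide, 0.5 mM NADPH, 100 nM GR, 0.01% BSA, pH 7.5 Tris. NADPH fluorescence (340/450 nm) read at 0 and 15 min.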

[3] = Quantitative High-Throughput drug screen in 47 multiple myeloma cell lines against the NCATS MIPE library collection: FR4_PLB cell viability assay (AID 1918924; also: nearly all actives have a fitted effect of over 35% in size; also: potency is read from the fitted curve at half-maximal effect); details: FR4_PLB myeloma cells viability, CellTiter-Glo ATP, 48 h; series mostly up to 45.8 µM
Procedure, shortened: (§1)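 Inhibition of cell viability is measured here. Each line was plated at 500 cells per well, treated with MIPE 4.0 drugs, kept 48 hours at 37C, then assayed for ATP content by CellTiter-Glo luminescence.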

[4] = Quantitative High-Throughput drug screen in 47 multiple myeloma cell lines against the NCATS MIPE library collection: EJM_DSMZ cell viability assay (AID 1918926; also: nearly all actives have a fitted effect of over 30% in size; also: potency is read from the fitted curve at half-maximal effect); details: EJM myeloma cell viability, CellTiter-Glo ATP, 48 h; series mostly up to 45.8 µM
Procedure, shortened: (§2)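 CellTiter-Glo ATP luminescence gave viability after 48 h compound treatment at 37C of 500 multiple myeloma cells per well. Normalisation used DMSO-only wells as 100% and media-only wells as 0% viability; primary qHTS of approved and investigational drugs.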

[5] = Quantitative High-Throughput drug screen in 47 multiple myeloma cell lines against the NCATS MIPE library collection: AMO1_DSMZ cell viability assay (AID 1918927; also: nearly all actives have a fitted effect of over 30% in size; also: potency is read from the fitted curve at half-maximal effect); details: AMO1 myeloma cells viability, CellTiter-Glo ATP luminescence, 48 h; series mostly up to 45.8 µM
Procedure, shortened: as §2

[6] = Quantitative High-Throughput drug screen in 47 multiple myeloma cell lines against the NCATS MIPE library collection: ARD_JJKsccE7 cell viability assay (AID 1918929; also: potency is read from the fitted curve at half-maximal effect); details: ARD myeloma cell line viability, CellTiter-Glo, 48 h; series mostly up to 45.8 µM
Procedure, shortened: as §2

[7] = Quantitative High-Throughput drug screen in 47 multiple myeloma cell lines against the NCATS MIPE library collection: Delta47_JCRB cell viability assay (AID 1918925; also: nearly all actives have a fitted effect of over 45% in size; also: potency is read from the fitted curve at half-maximal effect); details: Delta47 myeloma viability, CellTiter-Glo ATP, 48 h; series mostly up to 45.8 µM
Procedure, shortened: as §2

[8] = Quantitative High-Throughput drug screen in 47 multiple myeloma cell lines against the NCATS MIPE library collection: ARP1_JJKsccF8 cell viability assay (AID 1918928; also: nearly all actives have a fitted effect of over 40% in size; also: potency is read from the fitted curve at half-maximal effect); details: ARP1 myeloma cells viability, CellTiter-Glo ATP, 48 h; series mostly up to 45.8 µM
Procedure, shortened: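 ATP readout (CellTiter-Glo), 48 h drug incubation, 37 °C/5% CO2, 500 cells per well; normalisation to DMSO (100%) and media-only (0%) controls.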

[9] = Quantitative High-Throughput drug screen in 47 multiple myeloma cell lines against the NCATS MIPE library collection: Karpas620_DSMZ cell viability assay (AID 1918959); details: Karpas620 myeloma viability, CellTiter-Glo ATP luminescence, 48 h; series mostly up to 45.8 µM; also: nearly all actives have a fitted effect of over 30% in size; also: potency is read from the fitted curve at half-maximal effect
Procedure, shortened: as §1

[10] = tested on: Nanoluciferase (engineered Oplophorus gracilirostris luciferase); experiment: Primary Nanoluciferase (NLuc) qHTS assay for identification of artifact compounds. (AID 1845222); details: NLuc-conditioned medium, Nano-Glo luminescence, 5 min; series mostly up to 54.1 µM;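 also: NLuc secreted into diluted conditioned medium of S16 cells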
Procedure, shortened: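 S16 cell supernatant NLuc, 1:55; cpds qHTS; 15 min RT dark; Nano-Glo substrate 1:100, 5 min; luminescence; Hill fit of % inhibition.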

[11] = Primary redox qHTS assay for identification of artifact compounds. (AID 1845223); details: Amplex Red/HRP redox cycling with DTT, fluorescence; series mostly up to 53.8 µM
Procedure, shortened: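 Amplex Red (25 uM) and HRP (250 mU/mL) in HBSS, with compounds for 15 min, then 250 uM DTT for 30 min, room temperature, dark. Fluorescence 525/598 nm read; normalized to DMSO and 10 uM DA3003; Hill fit.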

Structure (SMILES) | Potency [1] | Potency [2] | Potency [3] | Potency [4] | Potency [5] | Potency [6] | Potency [7] | Potency [8] | Potency [9] | Potency [10] | outcome [11]
CN(C)N=Nc1nc[nH]c1C(N)=O | inactive | inactive | inactive | inactive | inactive | 0.187 µM (active) |  |  |  |  | 
COC(=O)[C@H](c1ccccc1Cl)N1CCc2sccc2C1 | inactive | inactive | inactive |  | 26.4 µM (active) |  | inactive | inactive |  |  | 
CSc1cccc(Nc2ncc3cc(-c4c(Cl)cccc4Cl)c(=O)n(C)c3n2)c1 | inactive | inactive | 0.372 µM (active) | 6.62 µM (active) |  |  |  | 1.87 µM (active) |  |  | 
CN1CCN(c2ncc(-c3cc(Cl)cc(Cl)c3Cl)c(N)n2)CC1 | inactive | inactive | inactive |  |  | inactive | 23.5 µM (active) |  | 20.9 µM (active) |  | 
N[C@@H](CC(=O)N1CCn2c(nnc2C(F)(F)F)C1)Cc1cc(F)c(F)cc1F | inactive | inactive | inactive | inactive | inactive | inactive |  | inactive | inactive |  | 
COc1ccc(Cn2ccc3ccc(C(=O)NO)cc32)cc1 | inactive | inactive | inactive | 20.9 µM (active) | 16.6 µM (active) |  |  |  | inactive | inactive | inactive
COC(=O)Nc1ccc(-c2nc(N3CCOCC3)c3cnn(C4CCN(C(=O)OC)CC4)c3n2)cc1 | inactive | inactive | 1.05 µM (active) | 6.62 µM (active) |  | 0.526 µM (active) |  | 0.662 µM (active) |  |  | 
NCC1CCC(C(=O)O)CC1 (centres undefined) | inactive | inactive | inactive | inactive | inactive | inactive |  | inactive | inactive |  | 
Cc1nc(C(=O)NCC(=O)O)c(O)c2ccc(Oc3ccccc3)cc12 | inactive | inactive |  | inactive |  |  |  | inactive | inactive | inactive | inactive
CN1CCN(c2cccc(Nc3nc4c(-c5ccc(S(C)(=O)=O)cc5)cccn4n3)c2)CC1 | inactive | inactive |  | 4.18 µM (active) | 4.18 µM (active) | 1.32 µM (active) |  |  | 0.833 µM (active) | inactive | 
Cc1ccc(S(=O)(=O)Nc2nc3ccccc3nc2Nc2ccc3nsnc3c2)cc1 | inactive | inactive | 6.45 µM (active) |  | 0.512 µM (active) | 0.724 µM (active) | 0.575 µM (active) | 7.24 µM (active) |  |  | 
O=C1CCCC(=O)C1C(=O)c1ccc(C(F)(F)F)cc1[N+](=O)[O-] | inactive | inactive | inactive | inactive | inactive | 6.62 µM (active) |  | inactive | inactive |  | 
COc1cccc(OC)c1-c1cc(C(=O)NC2(C(=O)O)C3CC4CC(C3)CC2C4)nn1-c1ccnc2cc(Cl)ccc12 (centres undefined) | inactive | inactive | inactive | inactive | inactive | inactive | inactive |  | inactive |  | 
Cc1cn([C@@H]2C[C@@H](O)[C@H](CO)O2)c(=O)[nH]c1=O | inactive | inactive | inactive | inactive | inactive | inactive | inactive |  | inactive |  | 
Cc1cccc(-c2[nH]c(C(C)(C)C)nc2-c2ccc3c(c2)OCO3)n1 | inactive | inactive | 29.6 µM (active) | 11.8 µM (active) | inactive | 5.26 µM (active) |  |  |  |  | 
CCCCC(C)(C)[C@H](O)C=C[C@H]1[C@H](O)CC(=O)[C@H]1CC=CCCCC(=O)O | inactive | inactive | inactive | 5.9 µM (active) |  | inactive |  |  | inactive |  | 
Cc1ccc(C(=O)N(CCCN)[C@@H](c2oc3cc(Cl)ccc3c(=O)c2Cc2ccccc2)C(C)C)cc1 | inactive | inactive |  |  | 0.001 µM (active) | 0.001 µM (active) |  | inactive |  |  | 
CCC[C@H](N[C@@H](C)C(=O)N1[C@@H]2CCCC[C@H]2C[C@H]1C(=O)O)C(=O)OCC | inactive | inactive | inactive | inactive |  |  |  |  | inactive |  | 
C[C@@H](O[C@H]1OCCN(Cc2n[nH]c(=O)[nH]2)[C@@H]1c1ccc(F)cc1)c1cc(C(F)(F)F)cc(C(F)(F)F)c1 | inactive | inactive | 29.6 µM (active) |  | 5.9 µM (active) | inactive |  | 26.4 µM (active) | 7.43 µM (active) |  | 
CCCCc1ccc(NS(=O)(=O)c2ccc(C)c(C(=O)N3CCN(c4cccc(C)c4C)CC3)c2)cc1 | inactive | inactive |  |  | inactive | inactive |  |  | inactive |  | 
COc1ccc2c(c1)c(C1=C(c3c[nH]c4ccccc34)C(=O)NC1=O)cn2CCCN(C)C | inactive | inactive |  |  | 14.8 µM (active) | 23.5 µM (active) | 7.43 µM (active) |  |  |  | 
CO[C@@H]1C(N(C)C(=O)c2ccccc2)C[C@H]2O[C@]1(C)n1c3ccccc3c3c4c(c5c6ccccc6n2c5c31)C(=O)NC4=O (some centres undefined) | inactive | 18 µM (active) |  |  |  | 1.87 µM (active) | 1.87 µM (active) |  | inactive |  | 
CC(C)C[C@@H](C(=O)N[C@H](C(=O)OC1CCCC1)c1ccccc1)[C@H](O)C(=O)NO | inactive | inactive |  |  | inactive | 4.69 µM (active) | 20.9 µM (active) |  | 5.26 µM (active) |  | 
CC(=O)NCCC(=O)N[C@@H](CCC(N)=O)C(=O)N[C@@H](CO)C(=O)N[C@@H](CCC(N)=O)C(=O)N[C@@H](CCC(N)=O)C(=O)N[C@H](C(=O)N[C@@H](Cc1ccccc1)C(=O)N[C@]1(C)CCCCCCC=CCCC[C@@](C)(C(=O)N[C@@H](CCC(N)=O)C(=O)N[C@@H](CC(N)=O)C(N)=O)NC(=O)[C@H](CC(C)C)NC(=O)[C@H](CC(C)C)NC(=O)[C@@H](CCCNC(=N)N)NC(=O)[C@H](Cc2c[nH]c3ccccc23)NC(=O)[C@H](CC(C)C)NC(=O)[C@H](CC(N)=O)NC1=O)[C@H](C)O | inactive | inactive |  | 18.7 µM (active) |  | inactive | 20.9 µM (active) |  | inactive |  | 
